Molecules are shown by their SMILES. The list shows a part of the results. Values without a mark were called inactive. Calls of active or inactive are those of the source.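 How the source made its calls, unless noted: active means inhibition above a limit from the primary screen, the mean over all compounds plus 3 SD (cut at about 19% in these data); inactive means the rest.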

Tested on in one experiment: not listed separately
Nature of the experiment: KLF5 expression inhibitors, confirmation, DLD-1 cells, luminescence (AID 1834;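 active means inhibition above a set limit taken from the earlier primary screen, cut at about 63% in these data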;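 further: 0% = DMSO wells and 100% = LY294002 at 200 µM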). The settings on record: DLD-1 KLF5 promoter firefly luciferase reporter, at 4 µM, stronger effect = higher value. (In general: Reporter assays use an easily measured gene product as a stand-in for the process of interest.)
Usually inhibition stands for the drop in the measured response relative to a control, in per cent. Consider `Cc1ccc(-c2cn3cc(C)ccc3n2)cc1`, for which the inhibition is 85% (active).

Consider `CN(NC(=O)c1ccccc1F)c1nc(C(F)(F)F)nc2ccccc12`, for which the inhibition is 77% (active).

In the case of `Nc1ccc2nn(-c3ccc(Cl)cc3)nc2c1`, the inhibition is -145%.

Tested on in the next experiment: not listed separately
Nature of the experiment: cytotoxicity in rat IEC-6 cells, cytotoxicity control for KLF5 inhibitor project, cell-based, luminescence, triplicate (AID 1905; in the data active means inhibition above about 23%;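 further: cells exposed to compounds for 48 hours before viability read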). The settings on record: IEC-6 rat intestinal cells, viability luminescence; at 4 µM; stronger effect = higher value.
As to `Cc1ccc(-c2cn3cc(C)ccc3n2)cc1`, the inhibition was 8.78%.

Turning to `CN(NC(=O)c1ccccc1F)c1nc(C(F)(F)F)nc2ccccc12`, the inhibition was 59.6% (active).

As to `Nc1ccc2nn(-c3ccc(Cl)cc3)nc2c1`, the inhibition was 4.57%.

A further experiment has as its system Fam108b (Abhd17b) serine hydrolase [Mus musculus]. Nature of the experiment: mouse Fam108b serine hydrolase inhibitors, confirmation, counter-screen for RBBP9 inhibitor project, biochemical, fluorescence polarization, triplicate (AID 1978).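 Further: 0% = median of active Fam108b wells and 100% = catalytically dead S170A mutant; inhibitors free the probe so polarization falls as inhibition rises.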 The settings on record: recombinant Fam108b, FP-Rh probe fluorescence polarization; at 9.51 µM; stronger effect = higher value.
Regarding `Clc1ccccc1CSc1nnc(-c2ccco2)c(-c2ccco2)n1`, the inhibition was 1%.

On to `Cc1nc(NC(=O)c2cccc(Cl)c2)sc1-c1csc(Nc2cccc(Cl)c2)n1`, for which the inhibition was 9.74%.

In the case of `Cc1ccc(NS(=O)(=O)c2ccc(N/N=C/c3ccccc3OCC(=O)O)c([N+](=O)[O-])c2)c(C)c1`, the inhibition is 17.7%.

On to `CCCCC(=O)Nc1nc(C)c(-c2csc(Nc3ccc(Cl)cc3)n2)s1`, for which the inhibition is 8.42%.

With `Oc1oc(-c2ccccc2Br)nc1/C=N/c1ccccn1`, the inhibition was 68.7% (active).

With `O=C(N/N=C/c1sc(N2CCCCC2)nc1-c1cccs1)c1cccnc1`, the inhibition is 9.2%.

On to `COc1ccc(NS(=O)(=O)c2cc(NC(=O)CC(=O)c3ccc([N+](=O)[O-])cc3)ccc2C)cc1`, for which the inhibition is 44.3% (active).

As to `COCCOC(=O)c1sc(=S)n(CCOC)c1N`, the inhibition is 19.6% (active).

With `Cc1[nH]n(C(N)=S)c(=O)c1N=Nc1ccc(Cl)cc1Cl`, the inhibition is 22.4% (active).

Turning to `C/C(=C\c1ccco1)C1Nc2cccc3cccc(c23)N1`, the inhibition is 26.3% (active).

As for `COc1ccc(-c2csc(NC(=O)COC(=O)Cc3ccc(Cl)cc3Cl)n2)cc1`, the inhibition was 3.19%.

As for `O=[N+]([O-])c1cc(Cl)cc(/C=N/NC(=S)Nc2cc(S(=O)(=O)N3CCOCC3)ccc2Cl)c1O`, the inhibition was 46.8% (active).

Take `COC(=O)CSc1nccc(-c2cccs2)n1`: the inhibition is -1%.

`C/C(=N\Nc1cccc(C(=O)O)c1)c1ccc2c(c1)Nc1ccccc1S2`: the inhibition was 26.1% (active).

As to `COc1ccc(-c2nc(CS(=O)CC(=O)NCc3ccccn3)c(C)o2)cc1` (configuration not stated), the inhibition is 23.4% (active).

As for `O=C(CCn1c(SCC(=O)c2ccccc2)nc2ccccc2c1=O)NCc1ccc(F)cc1`, the inhibition is -13.1%.

With `COc1ccc(OC)c(Nc2nc(-c3ccc(O)c(O)c3)cs2)c1`, the inhibition is -20.9%.

As to `Oc1ccc(C2Nc3cccc4cccc(c34)N2)cc1`, the inhibition was 14.4%.

`COc1cccc(C2Nc3cccc4cccc(c34)N2)c1`: the inhibition is 12.6%.

Regarding `O=C(NC1CC1)c1ccc(-c2ccccc2)cc1`, the inhibition is -4.72%.

On to `Cc1ccc(-c2nc3c(cnn3-c3ccccc3)c(=O)o2)cc1`, for which the inhibition is 16.2%.

Regarding `c1ccc(CSc2nnc(-c3ccco3)c(-c3ccco3)n2)cc1`, the inhibition was 1.53%.

Take `O=C(NNc1c2ccccc2nc2ccccc12)c1cc2ccccc2cc1O`: the inhibition was 51.3% (active).

Take `COc1ccc2nc(Nc3nc4cc5c(cc4s3)OCCO5)sc2c1`: the inhibition is -9.21%.

Take `O=C(Nc1ccc(-c2csc(Nc3cccc(C(F)(F)F)c3)n2)cc1)c1cccc(C(F)(F)F)c1`: the inhibition was 33.6% (active).

With `Cc1ccc(C2C3=C(Nc4[nH]n(-c5ccccc5)c(=O)c42)c2ccccc2C3=O)cc1` (configuration not stated), the inhibition was 56.8% (active).

On to `Cc1cccc(-c2nc(Nc3ccc(O)cc3)c3ccccc3n2)c1`, for which the inhibition was 17.7%.

For the compound `COc1ccc(/C=C/C(=O)OCC(=O)Nc2cccc(Oc3ccccc3)c2)c(OC)c1`, the inhibition is 47.3% (active).

`CC[N+](C)(CC)CCC[n+]1c(-c2ccccc2)c2cc(N)ccc2c2ccc(N)cc21`: the inhibition was 61.8% (active).

For the compound `Cc1cccc2cc3c(N)c(C(=O)N4CCCc5ccccc54)sc3nc12`, the inhibition was 4.65%.

As for `COCCNC(=O)Nc1ccc2nc(-c3ccco3)c(-c3ccco3)nc2c1`, the inhibition is 17.4%.

The record behind these values is PubChem BioAssay.
